An excerpt weighted towards active compounds, which were near 4.8% of everything screened.
ATXN viability: reduces viability in counter-screen for ATXN expression inhibitors. 400,000 compounds, 0.49% hits. AID 651635. Potency, µM (highest dose often 56.7 µM), hits mostly cytotoxic. S2 cells (HEK-293 line with an ATXN2-luciferase reporter) viability, CellTiter-Fluor protease fluorescence, 24 h; further: potency means the concentration at half of the fitted maximal effect; nearly all actives have a fitted effect of over 40% in size
DRD3 antagonist: antagonists of human D3 dopamine receptor; P35462; D3R cells, DiscoveRx beta-arrestin luminescence, antagonist mode; hits give low values; max response, negative = inhibition, %; 360,000 compounds, 2.5% hits; AID 652054; in the data active means max response below about -50%; inconclusive means no clear call, values can overlap the other calls; further: on the % scale 0 is the no-effect control and ±100 the full control effect
Target sequence (P35462 whole entry, looked up): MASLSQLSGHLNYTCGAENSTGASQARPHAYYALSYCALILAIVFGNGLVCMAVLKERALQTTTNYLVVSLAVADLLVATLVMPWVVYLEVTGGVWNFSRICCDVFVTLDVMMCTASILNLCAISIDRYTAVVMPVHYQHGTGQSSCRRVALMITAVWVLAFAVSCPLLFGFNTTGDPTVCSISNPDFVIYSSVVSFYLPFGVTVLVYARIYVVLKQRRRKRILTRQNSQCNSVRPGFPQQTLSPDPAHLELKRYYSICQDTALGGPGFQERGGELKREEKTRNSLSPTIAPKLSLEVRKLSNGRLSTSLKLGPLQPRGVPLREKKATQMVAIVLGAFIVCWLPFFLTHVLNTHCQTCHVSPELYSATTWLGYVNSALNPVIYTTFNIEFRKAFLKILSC
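Cells plated overnight at 1500 cells/well, then exposed to library compounds with dopamine controls for 90 minutes at 37 degrees C. DiscoveRx reagent added for 30–60 minutes at room temperature; luminescence read, quantitative HTS format.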
HepG2 tox: kills HepG2 cells in TGF-b inhibitor counter-screen. HepG2 CAGA-GFP viability, ATP luminescence, 18 h. Potency, µM (doses to about 46.1 µM), inactives show at the top dose activity change, negative = cytotoxicity, actives largely listed as cytotoxic. 410,000 compounds, 0.76% hits; further: potency means the concentration at half of the fitted maximal effect
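HepG2 CAGA-GFP cells (1000/well, DMEM with 1% FBS) received compound, then TGF-beta at 500 pg/mL final, and were incubated 18 hours at 37 degrees C. Viability was read by CellTiter-Glo luminescence. Media-only wells were set as complete cell-killing and DMSO as no toxicity.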
D3 ag: agonists of human D3 dopamine receptor; D3R DiscoveRx beta-arrestin cells, luminescence, 90 min; AID 652048; 410,000 compounds, 0.58% hits; P35462; max activation, %; in the data active means max activation above about 30%; further: 0% is about no effect
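Cells at 1500/well, incubated overnight, then treated with pinned compounds (dopamine as control) for 90 min at 37 degrees C. DiscoveRx reagent added for 30 - 60 minutes at room temperature; luminescence read.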
TGFb SMAD3 inh: TGF-b pathway inhibition; HepG2 CAGA-GFP TGF-b/SMAD3 reporter, GFP fluorescence, 18 h; TGF-beta stimulated, 500 pg/mL final; Potency, µM (series often up to 46.1 µM), for the others: at the top dose activity, negative = inhibition, most hits filed as inhibitors; 410,000 compounds, 1.2% hits; further: potency means the concentration at half of the fitted maximal effect; on the % scale 0 is the no-effect control and ±100 the full control effect; nearly all actives have a fitted effect of over 65% in size
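Per well, imaged GFP fluorescence of HEPG2 CAGA-GFP cells gives the signal; cells get compound, then TGF-beta (500 pg/mL final), 18 h at 37 degrees C; %Activity versus -TGF-beta and +DMSO controls.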
ATXN2 expr inh: inhibitors of ATXN2 expression; HEK-293 ATXN2-luciferase reporter, luminescence, 24 h; 360,000 compounds, 0.72% hits; Potency, µM (doses to about 57 µM), for inactives: top-dose activity change, negative = inhibition, most hits filed as inhibitors; further: potency means the concentration at half of the fitted maximal effect; on the % scale 0 is the no-effect control and ±100 the full control effect; nearly all actives have a fitted effect of over 55% in size
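ATXN2-luciferase reporter cells (luciferase flanked by upstream and downstream ATXN2 gene portions) were treated 24 h at 37 °C with compounds at up to 57 uM. SteadyGlo luminescence gave expression; GF-AFC fluorescence gave viability.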
Active calls of the source: *; i = inactive; ? = inconclusive; · = not tested or not shown. Unless noted, the call rests on the fitted dose curve; in most records, active means well fitted curve in the direction sought with a large enough effect; inconclusive means small, poorly fitted or top-dose-only effect, or another doubt; inactive means no such curve, though single readings can be large; an effect the other way counts as inactive or inconclusive.

SMILES	ATXN viability	DRD3 antagonist	HepG2 tox	D3 ag	TGFb SMAD3 inh	ATXN2 expr inh
CCC(=O)Nc1ccc(-c2nnc(SCc3ccccc3)n2C)cc1	·	·	-14.4%	·	-1.7%	·
CCOC(=O)c1ccc(N2C(=O)c3[nH]nc(-c4ccc(OC)cc4)c3C2c2ccc(C)cc2)cc1 (configuration not stated)	?	·	-46.5%	0.6	25.1µM*	?
CCOc1ccc(CCNC(=O)Cn2ncn3nc(-c4ccc(OC)cc4)cc3c2=O)cc1	i	-0.2	-1.7%	5.6	11.4%	12.8%
CCOc1cc(CNC(=O)Cn2c(-c3cccs3)cc3cc(F)ccc32)ccc1OC	?	·	-0.9%	6.9	?	-15.5%
Cc1cnc(CN2CCCC(C(=O)c3ccc4c5c(cccc35)CC4)C2)[nH]1 (configuration not stated)	i	-53.3*	-1.3%	-17.1	22.3%	-12.8%
CC1CCCCN1C(=O)CSc1n[nH]c(-c2ccccc2Cl)n1 (configuration not stated)	·	·	-2.5%	-3.5	?	·
Cc1nc([N+](=O)[O-])cn1-c1ccc([N+](=O)[O-])cc1	i	·	·	9.2	·	4.9%
COc1cccc(CNC(=O)CCC2CCCN(Cc3cc4ccccc4o3)C2)c1 (configuration not stated)	i	-70.9*	-15.1%	-15.0	?	-24.9%
NS(=O)(=O)c1ccc(N2CCN(CCOc3ccc(Cl)cc3)CC2)nc1	i	-11.8	-49.7%	36.3*	-23.2%	-34.8%
Cc1ccc(N(C)S(=O)(=O)c2cccc(C(=O)Nc3nc4ccccc4[nH]3)c2)cc1	?	34.3	-4.4%	42.2*	-15.2%	-28.2%
Cc1ccc(NC(=S)N/N=C2/CCCCc3ccccc32)cc1	i	-51.9*	-21.3%	-11.9	-26.4%	20.0%
O=c1c2ccccc2n2c(-c3ccc(Cl)cc3)nnc2n1CCc1ccccc1	i	·	-7.5%	-7.6	-38.2%	6.5%
COc1ccc(OC)c(NC(=O)CCc2nc(-c3ccc(C)cc3)no2)c1	i	·	-77.2%	-4.1	?	-18.7%
COc1cc(NC(=O)N2CCC(CN3CCOCC3)CC2)cc(OC)c1OC	·	·	9.7%	-3.5	15.9%	·
Cc1ccc(-c2noc(CCC(=O)Nc3ccc(C)cn3)n2)cc1	i	-73.0*	-3.5%	-6.9	-3.0%	-1.9%
CCOC(=O)c1c(-c2ccccc2)csc1NC(=O)c1ccc(S(=O)(=O)N2CC(C)OC(C)C2)cc1 (configuration not stated)	?	14.6	6.5%	14.5	-15.6%	0.0%
Nc1nnc(N2CCCCC2)s1	i	-18.3	3.1%	4.0	20.3%	4.7%
CCCCCCNCc1cccc(Br)c1	i	-81.4*	-55.6%	-31.5	-21.0%	-25.6%
COc1cc(OC)cc(C(=O)N2CCC(N3CCN(c4ccccc4OC)CC3)CC2)c1	i	-52.5*	-7.0%	0.3	0.0%	0.2%
CCN(CC)CCOC(=O)[C@@H](c1ccccc1)C1CCCCC1	i	·	·	·	·	·
CCOC(=O)N1CCN(C2CC(=O)N(c3ccc(Oc4ccccc4)cc3)C2=O)CC1 (configuration not stated)	i	15.3	7.5%	53.4*	-5.4%	10.6%
COc1cc(CNC(=O)Nc2nc(C(N)c3ccccc3)cs2)cc(OC)c1OC (configuration not stated)	i	12.4	-19.3%	2.6	-19.3%	-2.8%
Cc1ccc(OCc2ccc(C(=O)NCC3CCCO3)cc2)cc1C (configuration not stated)	?	-4.0	-17.3%	-3.1	-0.3%	·
CC(C)(C)c1nnc(N/N=C/c2cc(Br)ccc2O)n(N)c1=O	i	90.2	-36.9%	57.0*	?	?
CCOC(=O)c1ccc(NC(=O)C2CCCN(S(=O)(=O)c3ccc(F)cc3)C2)cc1 (configuration not stated)	?	50.1	-1.6%	13.4	-9.7%	31.6µM*
SMILES	ATXN viability	DRD3 antagonist	HepG2 tox	D3 ag	TGFb SMAD3 inh	ATXN2 expr inh
c1cc2c(cc1CN1CCN(C3CCCCCC3)CC1)OCO2	i	-51.3*	-11.5%	-16.0	-0.5%	-7.1%
Cc1ccc(N2C(=O)CCSC23C(=O)N(Cc2ccccc2)c2ccccc23)cc1F (configuration not stated)	·	·	-61.1%	-0.2	?	·
CCc1ccc(OCC(=O)Nc2cc(-c3ccc(C)cc3)no2)cc1	i	·	-1.0%	-4.2	-18.8%	6.3%
Cc1ccccc1OCC(=O)N/N=C/c1ccncc1	i	13.6	2.1%	3.0	8.4%	-0.3%
CCn1cc(C(=O)NCc2ccc3c(c2)OCO3)c(=O)c2cc(F)c(N3CCN(C)CC3)cc21	i	-70.1*	-7.3%	-25.8	0.2%	-1.7%
Oc1c(N=NC(=S)Nc2ccccc2F)c2ccccc2n1Cc1ccccc1Cl	?	-0.8	-18.8%	-10.9	-10.9%	-29.6%
COc1ccc(C2CC(c3ccc4ccccc4c3)=NN2C(=O)CNC2CCCCC2)cc1 (configuration not stated)	·	-4.0	12.6µM*	0.9	?	·
N#Cc1nc(-c2ccc(OCc3ccccc3Cl)cc2)oc1N1CCC(C(N)=O)CC1	·	·	-1.8%	·	9.3%	·
O=C(OCC(F)(F)F)c1cccc(COc2ccc3ccccc3c2)c1	i	24.4	11.4%	-1.7	4.1%	2µM*
COc1cccc(/C=C/c2ccnc3ccccc23)c1OC	·	·	-25.6%	·	?	·
C(=C\c1ccc2ccccc2n1)/c1cccnc1	·	·	-81.6%	·	-10.3%	·
O=C(c1cccc(Cl)c1)N1CCN(c2ccccn2)CC1	i	7.9	-11.2%	1.8	-0.4%	2.4%
O=C(c1ccc2c3c(cccc13)CC2)C1CCCN(Cc2ccc(OCCO)cc2)C1 (configuration not stated)	?	-97.4*	-79.6%	-1.4	?	·
COC(=O)C1=C(C(=O)c2ccccc2)C(c2ccc(O)c(OC)c2)n2nnnc2N1 (configuration not stated)	i	-19.2	7.8%	-14.9	16.5%	1.6%
CCN(CC)CCOC(=O)c1ccc(Cl)cc1	i	-83.1*	-1.1%	-8.8	-4.2%	5.4%

Source: PubChem (National Center for Advancing Translational Sciences (NCATS))
